Source: PubChem BioAssay
EPAC2 antag: EPAC2 (human) antagonism; EPAC2 GEF exchange of Rap1B-BODIPY-GDP, fluorescence; Potency, µM (highest dose often 114 µM), most hits filed as inhibitors; 0.18% of 360,000 active; also: nearly all actives have a fitted effect of over 45% in size
USP1-UAF1 inh: blocks the human USP1/UAF1 deubiquitinase complex | O94782 | recombinant USP1/UAF1, Ub-Rhodamine cleavage fluorescence | Potency, µM (titrated, usually from 57.1 µM), usual class: inhibitors | 0.23% of 390,000 active | AID 743255; also: nearly all actives have a fitted effect of over 60% in size
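1 nM enzyme complex + cpd, 15 min RT; start with Ub-Rho 150nM final; kinetic fluorescence ex 480/em 540, 6 reads q60 s. Buffer 50mM HEPES pH 7.8, 0.5mM EDTA, 0.1 mg/ml BSA, 1mM TCEP, 0.01% Tween-20.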
EPAC2 ag: agonists of human EPAC2 (RAPGEF4) | EPAC2 activation, biochemical qHTS; response scale: 100% = 6.5 mM cAMP response | Potency, µM (series often up to 154 µM), hits mostly activators | Q8WZA2 | 0.079% of 360,000 active; also: nearly all actives have a fitted effect of over 50% in size
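Fluorescence exchange assay: 100 nM EPAC2 with 250 nM RAP1B-BODIPY-GDP and 50 uM GDP; compounds tested as a concentration-titration series (qHTS). Loss of Rap1-bound BODIPY-GDP fluorescence read at 480/540 nm; data normalized to 6.5 mM cAMP.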
EPAC1 antag: blocks human EPAC1 exchange factor; 0.14% of 360,000 active; Potency, µM (series often up to 115 µM), usual class: inhibitors; EPAC1 GEF assay, Rap1b-BODIPY-GDP exchange fluorescence; also: nearly all actives have a fitted effect of over 50% in size
Target sequence (O95398 whole entry, looked up): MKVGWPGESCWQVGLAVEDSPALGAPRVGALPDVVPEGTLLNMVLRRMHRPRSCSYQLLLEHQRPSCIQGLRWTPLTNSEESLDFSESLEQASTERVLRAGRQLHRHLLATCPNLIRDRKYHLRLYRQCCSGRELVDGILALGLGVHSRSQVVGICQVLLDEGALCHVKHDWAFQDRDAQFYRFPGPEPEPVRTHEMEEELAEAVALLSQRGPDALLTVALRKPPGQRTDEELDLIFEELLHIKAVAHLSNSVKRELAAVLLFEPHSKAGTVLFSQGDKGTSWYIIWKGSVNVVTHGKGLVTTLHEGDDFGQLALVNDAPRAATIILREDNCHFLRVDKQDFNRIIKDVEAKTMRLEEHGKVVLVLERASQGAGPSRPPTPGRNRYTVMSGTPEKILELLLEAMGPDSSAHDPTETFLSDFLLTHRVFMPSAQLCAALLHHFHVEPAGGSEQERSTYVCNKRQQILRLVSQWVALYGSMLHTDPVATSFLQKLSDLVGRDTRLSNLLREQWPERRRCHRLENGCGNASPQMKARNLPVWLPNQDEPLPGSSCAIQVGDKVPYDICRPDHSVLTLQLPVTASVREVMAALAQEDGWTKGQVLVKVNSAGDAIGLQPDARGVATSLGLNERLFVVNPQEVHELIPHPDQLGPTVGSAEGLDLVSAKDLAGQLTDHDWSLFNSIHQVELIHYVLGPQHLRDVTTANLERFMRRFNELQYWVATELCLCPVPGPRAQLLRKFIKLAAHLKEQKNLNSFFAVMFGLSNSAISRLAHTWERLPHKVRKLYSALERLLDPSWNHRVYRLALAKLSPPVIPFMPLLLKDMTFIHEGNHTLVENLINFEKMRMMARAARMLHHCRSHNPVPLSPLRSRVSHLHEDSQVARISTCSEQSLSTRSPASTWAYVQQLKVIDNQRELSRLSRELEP
EPAC1 agonist: activates human EPAC1 exchange factor. O95398. EPAC1 agonist qHTS, biochemical assay; response scale: 100% = response to 6.5 mM cAMP. Potency, µM (highest dose often 154 µM), usual class: activators. 0.073% of 360,000 active. AID 720707; also: nearly all actives have a fitted effect of over 60% in size
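Multi-concentration qHTS readout: loss of Rap1B-bound BODIPY-GDP fluorescence driven by 100 nM EPAC1 with excess GDP (50 uM), monitored kinetically at room temperature; agonist response expressed relative to 6.5 mM cAMP.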
Hits are given with their value; . = inactive; ? = inconclusive; / = no result given. Most compounds without a hit are left out; they make up all but 0.45% or so of the library. Calls follow the shape of the dose curve; as a rule, active = well fitted curve in the direction sought with a large enough effect; inconclusive = small, poorly fitted or top-dose-only effect, or another doubt; inactive = no such curve, though single readings can be large; an effect the other way counts as inactive or inconclusive.

SMILES | EPAC2 antag | USP1-UAF1 inh | EPAC2 ag | EPAC1 antag | EPAC1 agonist
Cc1ccc(Cn2c(=N)c(S(=O)(=O)c3ccc(Br)cc3)cc3c(=O)n4ccccc4nc32)cc1 | . | . | . | . | .
CC(C)N=c1scc(-c2ccco2)n1/N=C/c1ccc(O)c(O)c1 | . | . | ? | ? | .
CC(=O)Nc1ccc(NC2=C/C(=N/S(=O)(=O)c3cccs3)c3ccccc3C2=O)cc1 | . | 16µM | . | . | .
CCOc1ccccc1N1CCN(C(=O)c2cc(-c3cc(OC)ccc3OC)nc3ccccc23)CC1 | . | 15.8µM | . | ? | .
COc1cc(/C=C(\C#N)c2nc3ccc(C)cc3[nH]2)cc([N+](=O)[O-])c1O | ? | ? | . | 28µM | .
OCCOCCN1CCN(C2=Nc3ccccc3Sc3ccccc32)CC1 | . | . | . | . | .
COc1ccccc1/C=C/C=C1\Oc2c(ccc(O)c2CN2CCN(CCO)CC2)C1=O | . | 32µM | ? | . | 100µM
COc1cc2c(C#N)c(N3CCCC3)nc(N)c2c(N)n1 | . | 7.9µM | . | ? | .
O=C(O)c1ccc(C[n+]2c(-c3ccccc3)csc2Nc2ccccc2)cc1 | . | . | . | . | .
CC1=Nc2ccccc2/C1=C/c1c(N)n2c(S(=O)(=O)C(C)C)nsc2nc1=O | . | ? | . | . | .
O=C(NC1(O)C(=O)c2ccccc2C1=O)c1ccccc1 | ? | 18µM | . | ? | .
COc1ccc(CNC(=O)CCC(=O)N2CCSc3ccccc32)cc1 | / | . | / | / | /
CCOC(=O)c1ccc(CN(Cc2ccc(F)cc2)S(=O)(=O)c2cc(C(=O)Nc3cccc(C(F)(F)F)c3)ccc2F)cc1 | / | . | / | / | /
CCC(Oc1ccccc1)C(=O)Nc1ccccc1N1CCCC1 (configuration not stated) | 50µM | . | . | . | .
OCCN(CCO)c1nc(N2CCCCC2)c2nc(N(CCO)CCO)nc(N3CCCCC3)c2n1 | . | 28.2µM | 112µM | . | 100µM
COc1ccc(CN(CCC(c2ccccc2)c2ccco2)C(=O)c2ccco2)cc1 (configuration not stated) | ? | . | . | ? | .
CCc1oc2ccccc2c1C(=O)c1cc(Br)c(O)c(Br)c1 | 10µM | ? | . | ? | .
CC(=O)CCc1oc2ccc(C)cc2c1Cc1ccccc1 | ? | . | . | ? | .
COCCn1c(-c2ccc(OC)cc2)c(-c2ccc(OC)cc2)oc1=O | 35µM | . | . | . | .
O=C(O)CN1C(=O)/C(=C\c2cc(Br)ccc2OCc2ccc(F)cc2)SC1=S | ? | ? | . | ? | .
COc1ccc(OC)c(C2C3CN(C(C)C)CC=C3C(C#N)=C(N)C2(C#N)C#N)c1 (configuration not stated) | ? | ? | . | . | .
Cc1ccccc1NC1=C/C(=N\S(=O)(=O)c2cccs2)c2ccccc2C1=O | . | 2.2µM | . | . | .
O=C(NCCC1=CCCCC1)c1cc(S(=O)(=O)N2CCOCC2)ccc1Cl | . | . | . | . | .
O=C(Cc1ccccc1Cl)Nc1ccc(S(=O)(=O)Nc2nccs2)cc1 | 1µM | . | . | . | .
O=C1NC(=Nc2ccccc2)S/C1=C\C=C\c1ccco1 | . | . | . | ? | .
SMILES | EPAC2 antag | USP1-UAF1 inh | EPAC2 ag | EPAC1 antag | EPAC1 agonist
CCOC(=O)C1=C(C)N=c2s/c(=C\c3ccc(OCC(=O)O)cc3)c(=O)n2C1c1ccc(OC(C)C)cc1 (configuration not stated) | . | ? | . | 56µM | .
CC(=O)Nc1ccc(S(=O)(=O)NC2(C(F)(F)F)NC(=O)N(CCc3ccc(F)cc3)C2=O)cc1 (configuration not stated) | / | . | / | / | /
Cc1c(C(=O)N2CCCCC2)oc2ccc(Br)cc12 | ? | . | . | . | ?
Cn1c(=O)c2c(SCC(=O)Nc3ccccc3C(F)(F)F)nc(C3CCCC3)nc2n(C)c1=O | / | . | / | / | /
COc1ccc(C2C(C(C)=O)=C(C)N=c3s/c(=C\c4ccco4)c(=O)n32)c(OC)c1 (configuration not stated) | . | . | . | . | .
Cc1csc(NC(=O)CSc2sc3c(O)cc(=O)[nH]c3c2C#N)n1 | . | ? | . | 50.1µM | .
Nc1ncc(-c2ccc(-c3ccccc3)cc2F)cc1-c1ccccc1F | . | / | . | . | .
C=CCN1C(=O)/C(=C\C=C2\N(C)c3ccccc3C2(C)C)SC1=S | . | ? | . | . | .
COc1ccc(-n2c(C)cc(C(=O)CCl)c2C)cc1 | 7.9µM | . | . | . | .
Nc1c(C(=O)C2CC2)sc2nc(-c3cccs3)cc(C(F)(F)F)c12 | . | ? | 112µM | . | .
CN(C)S(=O)(=O)N1C(=O)c2ccccc2C1=O | . | . | . | . | .
COc1ccc(CNC(=O)CCc2c(C)nc3c(c(C)nn3-c3ccccc3)c2C)cc1 | / | . | / | / | /
COc1ccc(N2C(=O)[C@@H]3[C@H](C2=O)[C@H]2c4ccccc4C=CN2[C@@H]3C(C)=O)cc1 | . | 15.8µM | . | . | .
CCOc1ccc(-n2cnc3scc(-c4ccc(OC)c(OC)c4)c3c2=O)cc1 | 50µM | . | . | . | .
S=C(Nc1ccc(N2CCOCC2)cc1)Nc1ccc2nc(-c3ccco3)c(-c3ccco3)nc2c1 | . | 25.1µM | . | ? | .
CCc1ccc(S(=O)(=O)c2nnn3c2nc(NC2CCCCCC2)c2sccc23)cc1 | / | . | / | / | /
N#Cc1ccccc1Cn1c(=O)n(CCCC(=O)NCc2ccccc2Cl)c(=O)c2ccccc21 | / | . | / | / | /
Cc1ccccc1C(=O)/C(C#N)=N/Nc1c(C)n(C)n(-c2ccccc2)c1=O | 79µM | . | . | . | .
CC[C@@]1(c2ccccc2OC)ON(c2ccccc2C(F)(F)F)C1=O | 14.1µM | . | . | . | .
O=C(NCc1ccccc1)c1ccc2nc(-c3ccco3)c(-c3ccco3)nc2c1 | . | ? | . | 32µM | .
O=C(Nc1ccc(F)cc1F)c1cc2ccc3cccnc3c2[nH]1 | / | . | / | / | /
CCCC(=O)OC1CC(C)N(C(=O)c2ccccc2)c2ccc(C)cc21 (configuration not stated) | 25.1µM | . | . | . | .
Cc1cccc(NC(=O)C(=O)NCCc2sc(-c3ccccc3)nc2C)c1C | / | . | / | / | /
COc1ccccc1/C=C/C=c1\sc2nc(=O)c(Cc3ccccc3)nn2c1=O | . | . | ? | 35µM | .
CCn1nc(C)c(CCN(C)C(=O)Nc2cc(C)cc(C)c2)c1C | / | . | / | / | /
COC(=O)c1sc(-c2ccc(C(C)(C)C)cc2)cc1NC(=O)c1ccccc1C(=O)O | . | 28µM | . | 56µM | .
COc1cc(C2c3c(-c4ccccc4O)n[nH]c3C(=O)N2Cc2ccco2)ccc1OCC(C)C (configuration not stated) | / | . | / | / | /
CCOC(=O)/C(=C/C=C1\Sc2cc(C)c(C)cc2N1CC)C(C)=O | . | 25µM | . | . | .
CCOC(=O)c1cc2c(ccn2C)n1CC(=O)N1CCN(c2ccc(F)cc2)CC1 | . | . | . | . | .
COc1ccc(CCNC(=O)c2nc(SCc3ccc(F)cc3)ncc2Cl)cc1OC | / | . | / | / | /
